Out of some 360,000 compounds screened, about 25,000 (6.9%) were called active. Not shown: some 9% with an inconclusive outcome. Calls come from the whole dose curve; as a rule, active = well fitted inhibition curve with a large enough effect; inconclusive = small, poorly fitted or top-dose-only effect; inactive = flat fitted curve, though single readings scatter. What follows is part of a selection rich in actives, with near analogues and random picks from the rest.
Potency is the fitted concentration of half-maximal effect.

Luciferin 4-monooxygenase (Photinus pyralis), sequence (P08659 whole entry, looked up): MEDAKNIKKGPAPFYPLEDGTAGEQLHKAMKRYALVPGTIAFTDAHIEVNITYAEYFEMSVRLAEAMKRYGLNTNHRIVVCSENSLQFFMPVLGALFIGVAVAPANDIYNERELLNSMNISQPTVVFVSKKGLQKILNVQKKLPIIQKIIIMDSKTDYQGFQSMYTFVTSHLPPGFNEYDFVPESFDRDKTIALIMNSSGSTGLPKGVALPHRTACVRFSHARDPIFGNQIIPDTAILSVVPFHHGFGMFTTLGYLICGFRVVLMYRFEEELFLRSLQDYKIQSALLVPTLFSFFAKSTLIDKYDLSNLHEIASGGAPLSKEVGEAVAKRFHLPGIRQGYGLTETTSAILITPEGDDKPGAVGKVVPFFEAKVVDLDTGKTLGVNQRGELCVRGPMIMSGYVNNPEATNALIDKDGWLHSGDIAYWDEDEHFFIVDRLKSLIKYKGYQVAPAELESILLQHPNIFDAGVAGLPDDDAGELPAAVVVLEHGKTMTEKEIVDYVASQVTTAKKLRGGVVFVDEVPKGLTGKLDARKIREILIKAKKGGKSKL

The target in this assay is Luciferin 4-monooxygenase (Photinus pyralis) (UniProt P08659). Put plainly: qHTS profiling assay for firefly luciferase inhibitor/activator using purifed enzyme and Km concentrations of substrates (counterscreen for miR-21 project).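 For activity change, negative = inhibition: plate controls were vehicle for no effect and reference inhibitor for full effect.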 Note: nearly all actives have a fitted effect of over 55% in size. Particulars: purified FLuc, luminescence inhibition; series mostly up to 57.5 µM; activity change, negative = inhibition: at the top concentration. The procedure, abridged:
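Purified P. pyralis luciferase, 10 nM final, with Km-level 10 uM D-luciferin and 10 uM ATP in 50 mM Tris acetate pH 7.5, 10 mM Mg acetate, 0.01% Tween-20, 0.05% BSA; 6-point qHTS titration about 60 µM downward; luminescence read.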
Background: qHTS replaces the single test concentration by a dilution series.
Take `Cc1ccc(NC(=O)C2CC(=O)N(c3ccc4c(c3)OCCO4)C2)cc1S(=O)(=O)N1CCCCCC1` (stereo not drawn): the “activity change, negative = inhibition” value was 2.14% (inactive). Consider `Cc1ccccc1NC(=O)c1cc(S(=O)(=O)N2CCOCC2)cs1`, for which the “activity change, negative = inhibition” value was -0.63% (inactive). On to `Cc1ccc(-c2cnc(C3CC3)o2)cc1S(=O)(=O)Nc1cccc(C)c1C`, for which the “activity change, negative = inhibition” value was 3.16% (inactive).

Take `O=C(CCc1ccccc1F)N1CCN(c2ccccc2)CC1`: the “activity change, negative = inhibition” value was 3.75% (inactive). Consider `Cc1ccc2occ(/C=N/NC(=O)c3ccccc3C)c(=O)c2c1`, for which the “activity change, negative = inhibition” value is -16.4% (inactive). In the case of `O=S(=O)(NCCCCCCNS(=O)(=O)c1c(F)cccc1F)c1ccc2c(c1)OCCO2`, the “activity change, negative = inhibition” value is 4.33% (inactive). As for `O=C(NC(Cc1c[nH]c2ccccc12)C(=O)N/N=C/c1ccc(Br)cc1)c1cccs1` (stereo not drawn), the “activity change, negative = inhibition” value was 3.94% (inactive).

For `CN(CC(=O)Nc1cccc(C(F)(F)F)c1)S(=O)(=O)c1cccs1`, the “activity change, negative = inhibition” value is -12% (inactive). With `OCC1(Cc2ccccc2)CCN(Cc2cc3ccccc3o2)CC1`, the “activity change, negative = inhibition” value was 3.73% (inactive). As for `Cc1ccc(NC(=O)NC(C)c2c(-n3cccc3)sc(C)c2C)c(C)c1` (stereo not drawn), the “activity change, negative = inhibition” value was -8.67% (inactive).

In the case of `Cc1ccc(-c2cc(C(=O)NCc3cn(C)nc3C)c3cc(Br)ccc3n2)cc1`, the Potency was 1.9 µM (active). Take `Cn1c(SCC(=O)N2CCCC2)nnc1-c1cccs1`: the “activity change, negative = inhibition” value was 0.337% (inactive).

Take `Cc1cccc(OCCSc2nc3ccc(NC(=O)COc4ccccc4C)cc3s2)c1`: the “activity change, negative = inhibition” value is -4.35% (inactive). On to `CCOC(=O)c1cnc(SCC(=O)Nc2cccc(OC)c2)nc1N`, for which the “activity change, negative = inhibition” value was -2.7% (inactive). In the case of `COc1ccc(N2CCN(C(=O)CCc3nc(-c4ccc(C)cc4)no3)CC2)cc1`, the “activity change, negative = inhibition” value was -20% (inactive). Take `COc1ccc2c(c1)CCC/C2=N\OC(=O)c1ccccc1F`: the Potency was 12 µM (active). For `COc1ccc2c(-c3ccccc3)cc(SCC(=O)N(C)C3CCS(=O)(=O)C3)nc2c1` (stereo not drawn), the “activity change, negative = inhibition” value was -10.2% (inactive).

Regarding `CCS(=O)(=O)C1=NSC2=NC(=O)/C(=C\c3cc(C)n(-c4cccc(OC)c4)c3C)C(=N)N21`, the Potency was 6.75 µM (active). Turning to `CCc1c(C)sc(NC(=O)c2ccc(Br)o2)c1C(=O)OC`, the “activity change, negative = inhibition” value is -14.9% (inactive). Regarding `Cc1cc(F)ccc1NC1(c2ccccc2)C(=O)c2ccccc2C1=O`, the “activity change, negative = inhibition” value was -12.8% (inactive). `OC(c1nc2ccc(F)cc2[nH]1)C(O)c1nc2ccc(F)cc2[nH]1` (stereo not drawn): the “activity change, negative = inhibition” value is -2.89% (inactive). The same measure, in the same setting: the figure for `CCn1c(=O)c(=O)[nH]c2c(=O)oc3ccc(S(=O)(=O)Nc4ccc(OC)cc4)cc3c21` is 1.02% (inactive); for `CCC(C)Nc1oc(-c2ccc(COc3ccc(Cl)cc3)o2)nc1C#N` (stereo not drawn) it is 0.311% (inactive); for `CCOc1ccc(NC(=O)C(=O)NCCc2csc3nc(-c4ccccc4F)nn23)cc1` it is 3.81% (inactive). Regarding `Cc1ccc(C(=O)NCCNC(=O)c2cnccn2)cc1`, the “activity change, negative = inhibition” value is -0.972% (inactive).

As for `CC1(c2ccc(Cl)cc2)NC(=O)N(CC(=O)c2ccc3c(c2)OCO3)C1=O` (stereo not drawn), the “activity change, negative = inhibition” value was -20.5% (inactive). Turning to `COc1ccc(/C=C(\NC(=O)c2ccc(OC)c(OC)c2)C(=O)NCCc2c[nH]c3ccccc23)cc1`, the “activity change, negative = inhibition” value is 2.65% (inactive). Turning to `COc1ccc(C)cc1N(C)C(=O)c1coc(=O)c2ccccc12`, the “activity change, negative = inhibition” value is -0.441% (inactive). With `ClC1(Cl)CC1CSc1ncn[nH]1` (stereo not drawn), the “activity change, negative = inhibition” value was -2.98% (inactive). For the compound `O=C(OC1CCOC1=O)c1ccc(-c2nc3ccccc3s2)s1` (stereo not drawn), the Potency is 0.19 µM (active). On to `COc1cccc(/C=C2/SC(=S)N(CC(=O)NC3C=CS(=O)(=O)C3)C2=O)c1` (stereo not drawn), for which the Potency is 6.75 µM (active). Same read-out and setting: the figure for `Nc1ccccc1SC(C[N+](=O)[O-])c1ccccc1` (stereo not drawn) is 10.7 µM (active). As to `Cc1noc(/C=C/N(C)C)c1S(=O)(=O)N1CCCC(C(=O)Nc2cccc(F)c2)C1` (stereo not drawn), the “activity change, negative = inhibition” value was -2.85% (inactive). Take `CCCOc1cccc(C(=O)Nc2cccc(NC(=O)c3ccc(C(C)(C)C)cc3)c2)c1`: the Potency was 1.69 µM (active).

For the compound `CN1CCc2ccccc2C1Cc1ccccc1NC(=O)c1sc2ccccc2c1Cl` (stereo not drawn), the “activity change, negative = inhibition” value was -3.51% (inactive). For the compound `CN(c1ccc(O)cc1)c1nc(-c2cccnc2)cs1`, the Potency is 4.78 µM (active).

On to `Cc1cccc(C(=O)Nc2ccc(CC(=O)O)cc2)c1`, for which the Potency is 9.53 µM (active). Still for that read-out and setting: the figure for `CC1=NN(Cc2ccccc2)C(=O)/C1=C/c1ccc(N(C)C)cc1` is 6.75 µM (active). Consider `CN1CCN(C(=O)CCc2ncc(C(F)(F)F)cc2Cl)CC1`, for which the “activity change, negative = inhibition” value is 0.917% (inactive).

Turning to `COc1cc(CN(C(=O)c2ccccc2Br)c2ccccn2)cc(OC)c1OC`, the “activity change, negative = inhibition” value is 7.3% (inactive).

For `CN(CC(=O)NCC(c1ccccc1)N1CCCC1)S(=O)(=O)c1ccc(Cl)cc1` (stereo not drawn), the “activity change, negative = inhibition” value was 4.5% (inactive).

For `CCc1cc2c(N3CCN(c4nnc(CC)s4)CC3)ncnc2s1`, the “activity change, negative = inhibition” value is -1.27% (inactive). `O=C(/C=C/c1ccc(Cl)c([N+](=O)[O-])c1)c1cccnc1`: the “activity change, negative = inhibition” value is 6.73% (inactive). `NS(=O)(=O)c1ccc(Nc2nc(-c3ccccc3)cs2)cc1`: the Potency is 21.3 µM (active). As for `Cn1cnnc1SCC(=O)Nc1ccc(N2CCOCC2)cc1`, the “activity change, negative = inhibition” value is -16.7% (inactive). `Cc1ccc(S(=O)(=O)N2CCCCC2)cc1NC(=O)c1cccnc1`: the “activity change, negative = inhibition” value was -0.669% (inactive). As to `Cc1cccc(NC(=O)Nc2ccc(OCc3ccccc3)cc2)n1`, the “activity change, negative = inhibition” value is -1.92% (inactive). With `Cc1ccc(C)c(N2C(=O)N(Cc3c(F)cccc3Cl)c3ccccc3S2(=O)=O)c1`, the “activity change, negative = inhibition” value is 1.18% (inactive). As to `CCc1nnc(SCc2c(F)cccc2Cl)c2cc3sccc3n12`, the “activity change, negative = inhibition” value was -0.0505% (inactive).

Regarding `O=C(Nc1ccc(N2CCOCC2)c(Cl)c1)c1ccc(S(=O)(=O)N2CCOCC2)cc1`, the “activity change, negative = inhibition” value is 2.53% (inactive). For the compound `CCn1c(CSc2nc(C)cc(C)n2)nnc1SCC(N)=O`, the “activity change, negative = inhibition” value was 0.421% (inactive).

Take `Cc1nn(Cc2ccccc2)c(C)c1C(=O)NCCCN1CCCC1=O`: the “activity change, negative = inhibition” value was -2.49% (inactive).

Take `CCC(C(=O)Nc1cc(OC)ccc1OC)n1c(=O)c(C(F)(F)F)nc2ccccc21` (stereo not drawn): the “activity change, negative = inhibition” value is -0.546% (inactive).
